We go through 105 compounds from PubChem BioAssay AID623877 (Johns Hopkins Ion Channel Center, 2012).

SMILES strings stand for the structures. The whole screen tested about 340,000 compounds, of which about 1,000 (0.29%) were called active.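 The calls were made as follows: active = fluorescence-ratio B-score plate-corrected deviation score at least 3 library SD below zero, with starting fluorescence score within 5 deviations; inactive = the rest.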 Only a selection was taken, and actives are over-represented in it overall.

The assay deals with Anoctamin-1 (Mus musculus) (UniProt Q8BHY3). Briefly: TMEM16A chloride channel activators or potentiators, primary screen, cell-based, HTS (AID 623877).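 As to B-score: channel opened by trigger with iodide after compound preincubation; score built on the fluorescence ratio of max minus min over baseline; more negative score means more quench and so TMEM16A activation or potentiation.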 Particulars: HEK293 TMEM16A/YFP-H148Q/I152L, iodide quench fluorescence, at 10 µM; active compounds read low.
Chain of Anoctamin-1 (Mus musculus) (Q8BHY3 whole entry, looked up): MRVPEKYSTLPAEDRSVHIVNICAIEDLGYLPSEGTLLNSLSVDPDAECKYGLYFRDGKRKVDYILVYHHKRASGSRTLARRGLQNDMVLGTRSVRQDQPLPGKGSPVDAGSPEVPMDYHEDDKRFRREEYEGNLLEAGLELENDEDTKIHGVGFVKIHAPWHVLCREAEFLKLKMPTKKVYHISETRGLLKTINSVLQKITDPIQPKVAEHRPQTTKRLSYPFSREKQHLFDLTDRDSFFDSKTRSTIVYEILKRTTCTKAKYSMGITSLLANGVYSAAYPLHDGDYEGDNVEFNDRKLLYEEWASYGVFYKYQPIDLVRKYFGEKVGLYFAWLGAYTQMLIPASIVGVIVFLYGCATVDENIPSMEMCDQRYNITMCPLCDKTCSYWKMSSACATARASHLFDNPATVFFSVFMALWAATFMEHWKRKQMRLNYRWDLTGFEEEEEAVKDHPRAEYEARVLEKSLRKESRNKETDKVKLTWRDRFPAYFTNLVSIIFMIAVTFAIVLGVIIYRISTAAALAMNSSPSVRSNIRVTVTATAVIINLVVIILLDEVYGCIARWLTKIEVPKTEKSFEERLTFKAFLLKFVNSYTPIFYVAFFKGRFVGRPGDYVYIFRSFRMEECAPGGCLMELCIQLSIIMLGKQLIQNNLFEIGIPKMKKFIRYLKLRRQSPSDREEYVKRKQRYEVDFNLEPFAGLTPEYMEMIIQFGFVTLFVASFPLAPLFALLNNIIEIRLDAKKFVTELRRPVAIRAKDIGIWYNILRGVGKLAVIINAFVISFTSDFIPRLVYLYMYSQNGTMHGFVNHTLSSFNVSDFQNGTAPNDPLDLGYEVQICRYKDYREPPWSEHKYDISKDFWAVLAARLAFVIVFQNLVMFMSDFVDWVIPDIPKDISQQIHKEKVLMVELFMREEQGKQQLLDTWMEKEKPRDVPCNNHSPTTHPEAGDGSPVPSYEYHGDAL
As for `Cc1cc(S(=O)(=O)NCC(C)C)ccc1OCC(=O)NC1CC1`, the B-score entry was “inactive”.
Under `C[C@H](NC(=O)c1nc[nH]c1C(=O)N[C@@H](C)C(=O)OC(C)(C)C)C(=O)OC(C)(C)C` stands “inactive”; under `COC(=O)Cc1c(-c2[nH]c3ccccc3c2CC(=O)OC)[nH]c2ccccc12`, “inactive”; under `Cc1ccc(NC(=O)CSc2nc(CSc3ccc(C)cc3)cc(=O)[nH]2)cc1`, -12.6 (active).
For `O=C(C1CCC1)N1CCN(S(=O)(=O)c2ccc([N+](=O)[O-])cc2)CC1` the value was “inactive”; for `COc1ccccc1N1CCN(CC(=O)Nc2ccnn2C2CCCC2)CC1`, “inactive”; for `NS(=O)(=O)c1ccc(N=Cc2ccc(Br)s2)cc1`, “inactive”.
For the compound `C#CCOCCOCCOCCNc1nc(N2CCN(C(=O)Cn3cc(CCO)nn3)CC2)nc(N2CCN(C(=O)[C@H](CCCCN)n3cc(CCCC)nn3)CC2)n1`, the B-score result was “inactive”.
For `COc1ccc(CN2C(=O)C(C)S/C2=N/N=C/c2ccco2)cc1` (stereo not given) the value was “inactive”.
For `CC[C@@H]1CCCCc2ccccc2[C@@H](C(=O)C[C@H](O)CC(C)=O)OC1=O` the value was “inactive”.
As for `Cc1cnc(CN(C)C(=O)CC2C(=O)NCCN2Cc2cccc(F)c2F)[nH]1` (stereo not given), the B-score entry was “inactive”.
Under `O=C(CCl)N(Cc1cccc([N+](=O)[O-])c1)c1cccc(Cl)c1` stands “inactive”; under `CC(Sc1nncn1C)C(=O)Nc1cc(C(F)(F)F)ccc1N1CCOCC1` (stereo not given), “inactive”; under `CCNC(=O)NC(=O)C(C)OC(=O)c1cc(S(=O)(=O)N2CCCCCC2)ccc1OC` (stereo not given), “inactive”.
For `COc1ccc(Cn2c(O)c(/C=C3/C=CC=N3)c(=O)[nH]c2=O)cc1` the value was -5.62 (active).
Under `COc1ccc(C(=O)OCC(=O)NCC2CCCCC2)cc1S(=O)(=O)N1CCCc2ccccc21` stands “inactive”; under `CC(=O)Nc1ccc(S(=O)(=O)NC(C)C(=O)OCC(=O)NC2CCCC2)cc1` (stereo not given), “inactive”; under `COc1ccc(C(=O)N(C)Cc2ccc(OC)c(OC)c2OC)cc1S(=O)(=O)N1CCOCC1`, “inactive”.
Regarding `C=CCC1=C/C(=C\c2c(N)n3nc(CC(=O)N4CCOCC4)sc3nc2=O)C=C(OC)C1=O`, the B-score entry is “inactive”.
Under `OCC(O)C1OCOC(C(O)CO)C1O` (stereo not given) stands “inactive”; under `Cc1ccc(-c2csc(C(C#N)=C(O)CN3CCN(C(=O)c4ccco4)CC3)n2)cc1`, “inactive”; under `O=C(CN1CCN(Cc2ccc(F)cc2Cl)C1=O)NCc1cccs1`, “inactive”.
Under `COc1ccc(C(CCN(Cc2ccc(OC)c(OC)c2)C(=O)CCl)c2ccccc2)cc1` (stereo not given) stands “inactive”; under `O=C(NCCCc1ccccc1)c1cc(COc2c(F)cccc2F)on1`, “inactive”; under `Cc1c(C(=O)NC(=S)NCc2cccnc2)oc2ccccc12`, -24.9 (active).
Under `C=CCCN(Cc1ccccc1)S(=O)(=O)c1ccccc1Br` stands “inactive”.
In the case of `O=C(COC(=O)c1cc[n+]([O-])cc1)Nc1ccc(Cl)c(C(F)(F)F)c1`, the B-score result was “inactive”.
For `O=C(c1ccc(Cl)c(S(=O)(=O)N2CCCCC2)c1)N1CCCCCC1` the value was “inactive”.
Under `CC(C)CCN1CCN(C/C=C/c2ccco2)CC1CCO` (stereo not given) stands -7.6 (active).
Under `COc1cccc(C(=O)N2CCC(n3nccc3NC(=O)C3CCOC3)CC2)c1` (stereo not given) stands “inactive”; under `C=CCC[C@H](Cc1ccc(F)cc1)C(=O)OC[C@H](C)NC(=O)[C@H](CC=C)CC(=O)N(CCO)Cc1ccccc1`, “inactive”; under `COc1ccc(CNC(=O)c2nnn(CC(=O)Nc3cc(C)cc(C)c3)c2N)cc1`, “inactive”.
With `CC(=O)c1cc(NC(=O)c2ccccc2)c(=O)oc1/C=C/N(C)C`, the B-score is -6.65 (active).
For `COc1cc(NC(=S)NCc2ccc(S(N)(=O)=O)cc2)cc(OC)c1` the value was “inactive”; for `CCOc1ccccc1-n1c(SCC(=O)NCc2ccco2)nnc1-c1ccncc1`, “inactive”.
For `Cc1c(C(=O)NNC(=O)c2ccncc2)oc2ccccc12` the value was “inactive”; for `C=CC(COCc1ccccc1)N(Cc1ccccc1)S(=O)(=O)c1ccccc1Br` (stereo not given), -4.97 (active).
Under `CCc1nnc(NC(=O)CSc2nc(SC)ns2)s1` stands “inactive”; under `COc1ccc(OC)c(NC(=O)CSc2nc(N)c(-c3ccccc3)c(=O)[nH]2)c1`, “inactive”.
As to `Cc1cc(=O)n2nc(N3CCCC(C(=O)NCCC4=CCCCC4)C3)sc2n1` (stereo not given), the B-score entry was “inactive”.
For `CCn1c(Cc2ccccc2)nnc1SCc1nc2ccccc2c(=O)[nH]1` the value was “inactive”; for `Cc1cccc(NC(=S)Nc2ccc(Cl)c(Cl)c2)c1`, “inactive”; for `C#CCOCCOCCOCCNc1nc(N2CCN(C(=O)CCCCCCCCCCNC(=O)[C@H](CCCCN)n3cc(C)nn3)CC2)nc(N2CCN(C(=O)CCCCCCCCCCNC(=O)[C@H](CO)n3cc(CCCSC)nn3)CC2)n1`, -13.2 (active).
For `CC(=O)Oc1ccc(OC(C)=O)c2c1C1C=CC2CC1` the value was “inactive”; for `CCOC(=O)CSc1nnc(CNC(=O)Cc2ccccc2)n1-c1ccccc1OC`, “inactive”; for `Cn1c(=O)n(C)c2cc(S(=O)(=O)N3CCCc4ccccc43)ccc21`, “inactive”.
For `O=C(Nc1ccccc1-c1nnn(CC(=O)N2CCN(c3ccccc3)CC2)n1)c1cccs1` the value was “inactive”; for `COc1ccc(-n2c(SCC(=O)NCc3cccs3)nnc2-c2ccoc2C)cc1`, “inactive”; for `Cc1ccc(S(=O)(=O)N2CCOCC2)cc1C(=O)Nc1ccccc1N1CCCC1`, “inactive”.
On to `CC(C)N(Cc1nnc(-c2ccc(Cl)cc2)o1)C(=O)C1=COCCO1`, for which the B-score entry is “inactive”.
For `C=CCN(CC=C)CCOc1ccccc1[N+](=O)[O-]` the value was “inactive”; for `Cc1ccc(NC(=O)Cc2nc(COC(=O)C(C)NS(=O)(=O)c3ccc(C)cc3)cs2)cc1` (stereo not given), -5.62 (active).
Under `COc1ccc(-c2cc(C(=O)N3CCN(c4ccc(F)cc4)CC3)no2)cc1` stands “inactive”.
In the case of `O=C(CC(O)(C(F)(F)F)C(F)(F)F)Nc1ccc(Cl)c(Cl)c1`, the B-score was -12.9 (active).
For `Cc1cc(OC(=O)c2ccc(Cl)cc2)cc(=O)n1C` the value was “inactive”.
As for `COC1=NC2=NCCN2C(OC)=N1`, the B-score entry is “inactive”.
Under `C/C(=N\NC(=O)c1cccnc1)c1ccc(-n2ccnc2)cc1` stands “inactive”.
As to `CCOC(=O)c1cc(NC(=O)SCC(=O)O)c(C)nc1C`, the B-score entry was “inactive”.
Under `O=C(c1ccc(Cl)c(S(=O)(=O)N2CCCCCC2)c1)N1CCN(c2ccc(O)cc2)CC1` stands -41.2 (active); under `O=C(Nc1cccc([N+](=O)[O-])c1)Nn1cnnc1`, “inactive”.
For `O=C(CN1CCCSc2ccccc21)N1CCN(S(=O)(=O)c2cccc(F)c2)CC1` the value was -45.3 (active).
For `CCOC(=O)c1ccccc1NC(=O)COC(=O)CCC(=O)N1CCOCC1` the value was “inactive”; for `CCn1c(SCC(=O)Nc2ccccc2F)nc2c(c1=O)SC(C)C2` (stereo not given), “inactive”.
Consider `CCN1CCN(C(=O)C2CCCN(S(=O)(=O)c3ccc(OC)c(OC)c3)C2)CC1` (stereo not given), for which the B-score result was “inactive”.
Regarding `Cc1cc(=O)n2nc(N3CCCC3C(=O)NCCCN3CC(C)CC(C)C3)sc2n1` (stereo not given), the B-score is -18.1 (active).
As to `O=C(CCc1nnc2ccc(NCCCN3CCCC3=O)nn12)NCc1ccccc1Cl`, the B-score entry was “inactive”.
Under `C#CCOCCOCCOCCNc1nc(N2CCN(C(=O)Cn3cc(CCO)nn3)CC2)nc(N2CCN(C(=O)Cn3cc(CCCN=C(N)N)nn3)CC2)n1` stands “inactive”.
On to `COc1ccc(NC(C(=O)Nc2cccc(C(C)=O)c2)c2ccccc2)cc1` (stereo not given), for which the B-score entry was “inactive”.
In the case of `O=C(CN1CCN(c2ccccc2O)CC1)NC(=O)NCc1ccccc1`, the B-score result was “inactive”.
For `N#CCC(=O)N/N=C/c1ccc(SCC(=O)Nc2ccccc2)o1` the value was “inactive”; for `CC(=O)OCC1(O)CC23CCC4c5ccoc5CCC4(C)C2CCC1C3` (stereo not given), -17.2 (active); for `CCOC(=O)C1(Cc2ccc(O)cc2)NC(c2ccccc2F)C2C(=O)N(C)C(=O)C21` (stereo not given), “inactive”.
For the compound `O=P(c1cccs1)(c1cccs1)c1cccs1`, the B-score result is “inactive”.
Consider `CCn1cc(CNC(=O)c2cc([N+](=O)[O-])c(C)c([N+](=O)[O-])c2)cn1`, for which the B-score result is “inactive”.
For `Cc1ccc(CCNC(=O)C2CCN(S(=O)(=O)N3CCCC3)CC2)cc1` the value was “inactive”; for `Nn1c(SCC(=O)NC(=O)NC2CCCC2)nnc1-c1ccccc1F`, “inactive”.
For `CN(C)S(=O)(=O)c1ccc(C(=O)NCCN=C2NS(=O)(=O)c3ccccc32)cc1` the value was “inactive”; for `O=C(CSc1nncs1)NC1CCCc2ccccc21` (stereo not given), “inactive”; for `Cc1ccc(S(=O)(=O)NC(C(=O)N2CCOCCOCCOCCOCC2)c2ccccc2)cc1` (stereo not given), “inactive”.
As to `CCN(CC)S(=O)(=O)c1ccc(NC(=O)c2cnc(C)cn2)cc1`, the B-score result was “inactive”.
For `CCCC(C)n1[nH]c(=O)c2c(C)cc(C)nc21` (stereo not given) the value was “inactive”.
Under `Nn1c(SCC(=O)NC2CCCC2)nnc1-c1ccccc1F` stands -15.8 (active).
For `CC(C)N(Cc1ccccc1)C(=S)Nc1ccc(OC(F)F)cc1` the value was “inactive”; for `Cc1ccc(CSCC(=O)N(C)CC(=O)Nc2ccc(C)cc2)cc1`, “inactive”.
`Cc1cccc(C)c1NC(=O)C1CCCN1C(=O)OC(C)(C)C` (stereo not given): the B-score result was “inactive”.
On to `CN(C)S(=O)(=O)c1ccc(N2CCCC2)c(C(=O)NCc2ccccc2)c1`, for which the B-score result is “inactive”.
For `O=C(c1ccc2c(c1)N(Cc1ccc(F)cc1)C(=O)c1ccccc1S2(=O)=O)N1CCN(c2ccccn2)CC1` the value was -4.74 (active).
Under `Nc1nnc(SCC(=O)NC2CCCc3ccccc32)s1` (stereo not given) stands -16.7 (active); under `CCn1ccnc1CN(C)Cc1nc(-c2ccc3c(c2)OCO3)no1`, “inactive”.
For the compound `CCn1c(SCC(=O)Nc2ccc3c(c2)OCCO3)nnc1C(C)C`, the B-score result was “inactive”.
Regarding `O=S(=O)(NC(=S)Nc1ccccc1)c1ccc(F)cc1`, the B-score result was “inactive”.
For `COC(=O)C[n+]1cccc2ccccc21` the value was -8.8 (active).
Regarding `C=C(Cl)COC(=O)C1C2C=CC(C2)C1C(=O)O` (stereo not given), the B-score entry was “inactive”.
Under `Cc1ccccc1-n1c(SCC(=O)NCc2cccs2)nnc1-c1ccncc1` stands -9.87 (active).
Under `Cc1noc(C)c1S(=O)(=O)NCCc1ccc(S(N)(=O)=O)cc1` stands “inactive”.
Under `CCOc1cc(/C=C2/N=C(c3ccc(C(C)(C)C)cc3)OC2=O)cc(Cl)c1OS(C)(=O)=O` stands “inactive”; under `Cc1cc(=O)[nH]c(SCC(=O)Nc2ccc(Br)cc2)n1`, “inactive”.
Turning to `Cc1ccccc1NC(=O)c1nn(-c2ccc(F)c(F)c2)ccc1=O`, the B-score result was “inactive”.
Under `CC(=O)Nc1ccc(C(=O)Nc2cc(S(=O)(=O)N3CCOCC3)ccc2N2CCOCC2)cc1` stands “inactive”; under `Cc1noc(/C=C/c2ccco2)c1S(=O)(=O)N1CCC(C(=O)Nc2ccc(Cl)cn2)CC1`, “inactive”; under `CC(C)N(Cc1ccccc1)C(=O)COC(=O)c1cnccn1`, “inactive”.
For the compound `CCC(C)n1[nH]c(=O)c2c(C)cc(C)nc21` (stereo not given), the B-score was -6.98 (active).
`C#CCOCCOCCOCCNc1nc(N2CCN(C(=O)CCCCCCCCCCNC(=O)[C@H]([C@@H](C)CC)n3cc(CCCCN=C(N)N)nn3)CC2)nc(N2CCN(C(=O)CCCCCCCCCCNC(=O)[C@H](CO)n3cc(CCCSC)nn3)CC2)n1`: the B-score is -27.8 (active).
For `O=C(NCCCN1CCN(c2ccccc2F)CC1)C1CCC(=O)N1C1CCCCC1` (stereo not given) the value was “inactive”; for `CN(CCC(=O)Nc1cc(S(=O)(=O)N(C)C)ccc1Cl)CC(=O)Nc1ccc(F)cc1`, “inactive”.
